The values below come from PubChem BioAssay (Tox21).

Test [1] is described as follows: qHTS assay to identify small molecule agonists of the constitutive androstane receptor (CAR) signaling pathway - cell viability counter screen (AID 1224836). Further: nearly all actives have a fitted effect of over 45% in size. Further: potency means the concentration at half of the fitted maximal effect. Put shortly:
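Fluorescence from CellTiter-Fluor indicates live cells after 23 h exposure. The human hepatoma line expresses hCAR and a CYP2B6-2.2kb reporter. Incubation medium contains 0.75 uM PK11195 (final).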
(Quantitative high-throughput screening tests each substance at several concentrations.)

The nature of test [2]: qHTS assay to identify small molecule antagonists of the constitutive androstane receptor (CAR) signaling pathway - cell viability counter screen (AID 1224837). Further: nearly all actives have a fitted effect of over 45% in size. Further: potency means the concentration at half of the fitted maximal effect. Put shortly:
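To flag cytotoxic false antagonists, HepG2 hCAR/CYP2B6-2.2kb cells were treated 23 hr with 15-concentration compound series and 50 nM CITCO at 37 C/5% CO2; CellTiter-Fluor fluorescence was the measured end point.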

The target of test [3] is Nuclear receptor subfamily 1 group I member 3 (Homo sapiens) (UniProt Q14994). Kind of test: qHTS assay to identify small molecule antagonists of the constitutive androstane receptor (CAR) signaling pathway (AID 1224838).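 Further: HepG2 cells stably expressing hCAR with CYP2B6 luciferase reporter stimulated by CITCO; nearly all actives have a fitted effect of over 40% in size.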 Further: potency means the concentration at half of the fitted maximal effect. Put shortly:
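Human hepatoma HepG2 cells expressing hCAR and a CYP2B6 promoter (2.2 kb) luciferase construct; compound titration (15 points) with 50 nM CITCO final, 24 h at 37 C/5% CO2; luminescence via ONE-Glo after 30 min at room temperature.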

Test [4] in a line: qHTS assay to identify small molecule antagonists of the estrogen related receptor signaling pathway with the pleiotropic PPARgamma coactivator (PGC) from Tox21 10K library - cell viability counter screen (AID 1224840; active means well fitted cell-killing curve with a large enough effect in the repeat runs, not every such curve was filed as active; further: nearly all actives have a fitted effect of over 40% in size; further: potency means the concentration at half of the fitted maximal effect). The method in brief: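 Seeded PGC/ERR cells (2,000/well, 6 h, 37 C/5% CO2) get compound by pin tool; 17.5 h incubation at 37 C; CellTiter-Fluor added, 30 min, fluorescence measured.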

For test [5], the target named is Thyrotropin receptor (Homo sapiens) (UniProt P16473). Briefly: qHTS assay to identify small molecule agonists of the thyroid stimulating hormone receptor (TSHR) signaling pathway (AID 1224843; calls by dose curve; further: on the % scale 0 is the no-effect control and ±100 the full control effect; nearly all actives have a fitted effect of over 45% in size). The method in brief: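 Compounds are titrated over 15 concentrations, in triplicate, onto TSHR-HEK293 cells seeded at 800/well. Plates sit 30 min at room temperature before cAMP-d2 and anti-cAMP cryptate are added; signal is read after a further hour.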
Chain of Thyrotropin receptor (Homo sapiens) (P16473 whole entry, looked up): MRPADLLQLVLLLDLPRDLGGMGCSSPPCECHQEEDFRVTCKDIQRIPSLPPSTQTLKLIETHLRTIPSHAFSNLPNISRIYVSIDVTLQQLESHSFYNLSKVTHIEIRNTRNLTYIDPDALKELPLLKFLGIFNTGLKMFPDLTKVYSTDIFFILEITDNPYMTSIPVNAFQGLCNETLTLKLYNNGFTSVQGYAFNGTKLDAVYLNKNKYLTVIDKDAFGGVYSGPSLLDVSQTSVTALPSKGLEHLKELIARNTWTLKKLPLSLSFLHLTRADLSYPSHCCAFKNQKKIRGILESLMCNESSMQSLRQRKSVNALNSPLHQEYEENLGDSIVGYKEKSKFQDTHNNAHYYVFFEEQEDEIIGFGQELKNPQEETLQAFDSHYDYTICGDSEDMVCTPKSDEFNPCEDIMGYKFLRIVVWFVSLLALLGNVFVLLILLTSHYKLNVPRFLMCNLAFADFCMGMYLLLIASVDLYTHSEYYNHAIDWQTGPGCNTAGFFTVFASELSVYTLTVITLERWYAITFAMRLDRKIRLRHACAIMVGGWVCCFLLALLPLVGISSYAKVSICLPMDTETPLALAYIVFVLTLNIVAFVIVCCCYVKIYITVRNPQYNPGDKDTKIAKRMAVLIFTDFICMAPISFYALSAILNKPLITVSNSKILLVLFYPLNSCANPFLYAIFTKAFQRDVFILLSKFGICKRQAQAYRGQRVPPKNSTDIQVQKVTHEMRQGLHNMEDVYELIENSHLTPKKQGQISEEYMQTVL

Test [6] is described as follows: qHTS assay to identify small molecule agonists of the hypoxia (HIF-1) signaling pathway - cell viability counter screen (AID 1224844; calls by dose curve; further: nearly all actives have a fitted effect of over 50% in size; further: potency means the concentration at half of the fitted maximal effect). Put shortly:
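HRE-bla ME-180; 0.5% dFBS; cpd 17 h, 37C, 5% CO2; CellTiter-Glo lum., 30 min RT, post-FRET read, same wells.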

Test [7] can be described thus: qHTS assay to identify small molecule agonists of H2AX (AID 1224845; active means well fitted activation curve with a large enough effect in the signal ratio in the repeat runs, not every such curve was filed as active; the % refers to the signal ratio; further: on the % scale 0 is the no-effect control and ±100 the full control effect). Put shortly: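 Wild-type CHO-K1 cells plated overnight, then exposed 3 hr at 37C to compounds at 15 concentrations (0.76% DMSO). Lysed, then HTRF anti-pH2AX(S139)-cryptate/anti-H2AX-d2 detection after 24 hr at room temperature; emissions 665 and 620 nm.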
A short description of test [8]: qHTS assay to identify small molecule agonists of the hypoxia (HIF-1) signaling pathway (AID 1224846; active means well fitted activation curve with a large enough effect in the signal ratio in the repeat runs, not every such curve was filed as active; the % refers to the signal ratio; further: on the % scale 0 is the no-effect control and ±100 the full control effect). Put shortly:
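Reporter induction in HRE-bla ME-180 cells is taken as agonism: cells sit 5 hrs after plating, receive compounds or DMSO only, incubate 17 hrs at 37C under 5% CO2, and are loaded with CCF4-AM for beta-lactamase FRET measurement.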

Test [9] is described as follows: qHTS assay to identify small molecule agonists of H2AX - cell viability counter screen (AID 1224847; calls by dose curve; further: nearly all actives have a fitted effect of over 30% in size; further: potency means the concentration at half of the fitted maximal effect). Put shortly: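 Viability of CHO-K1 (wild type) cells after 3 hr compound exposure was measured by CellTiter-Glo luminescence.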
The nature of test [10]: qHTS RealTime-Glo MT Cell Viability Assay in HepG2 cells - 24 hour (AID 1224867). Further: nearly all actives have a fitted effect of over 50% in size. Further: potency means the concentration at half of the fitted maximal effect. Put shortly:
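Cell number in HepG2 cultures estimated from NanoLuc luminescence generated by metabolic reduction of a prosubstrate by living cells. The homogeneous, nonlytic format allowed repeated reads at 0, 8, 16, 24, 32 and 40 h of compound exposure.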

Test [11] in a line: qHTS RealTime-Glo MT Cell Viability Assay in HEK293 cells - 32 hour (AID 1224868). Further: nearly all actives have a fitted effect of over 50% in size. Further: potency means the concentration at half of the fitted maximal effect. The method in brief: (§1)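 Homogeneous bioluminescent viability format in HEK293 cells (600 cells/well). Following 5 h at 37 C/5% CO2, 23 nL compound was pintooled; the signal was measured repeatedly during 40 h incubation.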
A short description of test [12]: A CellTox Green Cytotoxicity Assay to monitor cytotoxicity in HEK293 cells - 0 hour (AID 1224869). Further: on the % scale 0 is the no-effect control and ±100 the full control effect; nearly all actives have a fitted effect of over 50% in size. Put shortly: (§2)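 Tox21 screen in HEK293: membrane-impermeant cyanine dye fluoresces on binding dead-cell DNA; compound pinned 5 h post-seeding, plates held at 37 C, signal read repeatedly through 40 h.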
Test [13] in a line: qHTS RealTime-Glo MT Cell Viability Assay in HepG2 cells - 40 hour (AID 1224870). Further: nearly all actives have a fitted effect of over 50% in size. Further: potency means the concentration at half of the fitted maximal effect. The method in brief:
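HepG2 cells mixed with RealTime-Glo MT reagents (NanoLuc plus cell-permeant prosubstrate) were seeded at 600 cells/well, incubated 5 h at 37 C/5% CO2, then pinned with compounds in DMSO; nonlytic luminescence tracked viability during 40 h treatment.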

A short description of test [14]: A CellTox Green Cytotoxicity Assay to monitor cytotoxicity in HEK293 cells - 40 hour (AID 1224871). Further: nearly all actives have a fitted effect of over 45% in size. Further: potency means the concentration at half of the fitted maximal effect. The method in brief:
as §2

Test [15] in a line: qHTS RealTime-Glo MT Cell Viability Assay in HEK293 cells - 16 hour (AID 1224872). Further: nearly all actives have a fitted effect of over 50% in size. Further: potency means the concentration at half of the fitted maximal effect. Put shortly:
as §1

In test [16] the target is Nuclear receptor subfamily 1 group I member 3 (Homo sapiens) (UniProt Q14994). Kind of test: qHTS assay to identify small molecule agonists of the constitutive androstane receptor (CAR) signaling pathway (AID 1224839). Further: nearly all actives have a fitted effect of over 15% in size. Further: potency means the concentration at half of the fitted maximal effect.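 On activation: HepG2 cells stably carrying human CAR and a CYP2B6 luciferase reporter; on the % scale 0 is the no-effect control and ±100 the full control effect.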 Put shortly: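 Stable hCAR/CYP2B6-2.2kb HepG2 line in DMEM with 10% FBS; compounds (15 concentrations) and 0.75 uM PK11195 final, 24 h at 37 C/5% CO2, then ONE-Glo luminescence after 30 min.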
Chain of Nuclear receptor subfamily 1 group I member 3 (Homo sapiens) (Q14994 whole entry, looked up): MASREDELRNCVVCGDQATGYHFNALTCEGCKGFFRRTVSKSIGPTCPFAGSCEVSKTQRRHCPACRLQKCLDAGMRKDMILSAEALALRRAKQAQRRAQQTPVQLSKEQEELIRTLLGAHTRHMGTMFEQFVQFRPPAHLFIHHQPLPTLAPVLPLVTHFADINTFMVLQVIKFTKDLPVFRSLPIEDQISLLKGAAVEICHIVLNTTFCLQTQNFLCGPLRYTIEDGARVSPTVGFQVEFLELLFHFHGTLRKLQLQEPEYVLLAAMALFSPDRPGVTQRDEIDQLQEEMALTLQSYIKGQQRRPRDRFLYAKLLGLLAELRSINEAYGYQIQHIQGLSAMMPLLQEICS

A short description of test [17]: qHTS assay to identify small molecule antagonists of the estrogen related receptor signaling pathway with the pleiotropic PPARgamma coactivator (PGC) from Tox21 10K library (AID 1224841; call rule not given here). The method in brief: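 Test chemicals dissolved in DMSO were applied to pre-incubated (6 h) PGC/ERR cells at 2,000 cells/well for an 18 h, 37 C treatment; reporter luminescence was then read using One-Glo.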

A short description of test [18]: qHTS assay to identify small molecule agonists of the estrogen related receptor signaling pathway with the pleiotropic PPARgamma coactivator (PGC) from Tox21 10K library (AID 1224842). Further: on the % scale 0 is the no-effect control and ±100 the full control effect; nearly all actives have a fitted effect of over 15% in size. Put shortly:
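PGC/ERR reporter cells (NTP line) were seeded 2,000 per well, rested 6 h at 37 C/5% CO2, then pin-dosed with compounds in DMSO for 18 h at 37 C; luciferase read by One-Glo luminescence after 30 min at room temperature.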

Test [19] in a line: qHTS assay to identify small molecule antagonists of the estrogen related receptor (ERR) signaling pathway from Tox21 library (AID 1224848). The method in brief: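 First, 2,000 ERR cells per well were plated and held 6 h at 37 C/5% CO2. Next, compounds in DMSO were pinned in and left 18 h at 37 C. Finally, ONE-Glo was added and luminescence read after 30 min at room temperature.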

Test [20] is described as follows: qHTS assay to identify small molecule agonists of the estrogen related receptor (ERR) signaling pathway from Tox21 library (AID 1224849; calls by dose curve; further: on the % scale 0 is the no-effect control and ±100 the full control effect; nearly all actives have a fitted effect of over 15% in size). Conditions: ERR reporter cell line, ONE-Glo luciferase, 18 h; at 92.4 µM (top of the series) unless noted. Put shortly: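 Tox21 compounds tested for ERR agonism in an NTP reporter cell line: 18 h treatment at 37 C, then ONE-Glo luminescence.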

Where “and” joins values, the source holds several entries; their conditions need not be identical. Identical values can stand only once. A number with no mark means an inactive call. Inconclusive results are not listed. Calls of active or inactive are those of the source. Unless noted, the call rests on the fitted dose curve; in most records, active means well fitted curve in the direction sought with a large enough effect in the repeat runs; inconclusive means weak or mixed curves; inactive means no such curve, though single readings can be large; an effect the other way counts as inactive or inconclusive.

`C=C(C)C(=O)OCC[N+](C)(C)C`: the Potency result in test [1], in [2], in test [3], in test [4], in [5] and in [6] was “inactive” each time. The Potency entry in test [7], in test [8], in test [9], in test [10], in test [11] and in [12] was “inactive” in each case. Besides, the Potency result in test [13], in test [14] and in test [15] was “inactive” throughout.
Consider `S=c1[nH]c2ccccc2s1`, for which the Potency entry in test [1], in [2], in test [3], in test [18], in [8] and in [9] was “inactive” each time. Also, the Potency result in test [10], in test [11], in test [12], in [13] and in [15] was “inactive” each time. Further, the Potency in [16] is 54.5 µM (active); in test [17], 6.11 µM (active); in test [19], 54.5 µM (active). Moreover, in [20], the activity change, positive = activation is -59.1%.
Consider `NNc1nc(-c2ccc([N+](=O)[O-])cc2)cs1`, for which the Potency in test [1] was 54.5 µM (active); in [2], 54.5 µM (active); in [17], 48.6 µM (active); in test [9], 22.5 µM (active); in test [19] it was 27.3 µM (active); in test [11], 24.5 µM (active). Moreover, the Potency result in test [3], in [16], in [18], in test [12] and in test [14] was “inactive” throughout. In addition, in [20], the activity change, positive = activation is -52.6%.
`CC(=O)N1CCN(c2ccc(OC[C@H]3CO[C@](Cn4ccnc4)(c4ccc(Cl)cc4Cl)O3)cc2)CC1`: the Potency was 48.6 µM (active) in test [1]; 48.6 µM (active) in test [2]; 24.3 µM (active) in test [4]; 27.3 µM (active) in test [17]; 49 µM (active) in test [6]; 101 µM (active) in [9]. The Potency is 12.2 µM (active) in test [19]; 49 µM (active) in [10]; 24.5 µM (active) in test [11]; 54.9 µM (active) in test [13]; 49 µM (active) in test [14]; 21.9 µM (active) in test [15]. The Potency result in [3], in [18] and in [12] was “inactive” throughout. In addition, the activity change, positive = activation in [20] was -79.4%.
Regarding `N=C1N=C(N)c2ccccc21`, the Potency is 48.6 µM (active) in test [1]; 54.5 µM (active) in test [2]; 17.2 µM (active) in test [3]; 21.9 µM (active) in test [6]; 24.5 µM (active) in test [11]. The Potency result in [16], in [12] and in test [14] was “inactive” each time.
As to `Oc1ccc2cc(SSc3ccc4cc(O)ccc4c3)ccc2c1`, the Potency result in test [1], in test [2], in test [3], in test [18], in test [5] and in [6] was “inactive” each time. Besides, the Potency entry in test [8], in [10] and in test [12] was “inactive” each time. In addition, the Potency in test [17] was 48.6 µM (active) and 43.3 µM (active); in [9], 89.9 µM (active); in test [19], 61.2 µM (active) and 54.5 µM (active); in test [14], 49 µM (active) and 24.5 µM (active); in test [15], 49 µM (active). For the same compound, in test [20], the activity change, positive = activation was -64.5% and -58.9%.
